From PubChem BioAssay AID1745847 (National Center for Advancing Translational Sciences (NCATS), 2022)
About 670 (32%) of roughly 2,100 compounds were called active. Another 50% or so got no clear call; they are omitted. Some of the results follow. Unmarked numbers belong to inactive results. The call rests on the fitted dose curve; in most records, active means well fitted inhibition curve with a large enough effect; inconclusive means small, poorly fitted or top-dose-only effect; inactive means no such curve, though single readings can be large or run the other way.

Experiment: CMV-Luciferase Counterscreen for Inhibitors of ATXN expression; further: nearly all actives have a fitted effect of over 55% in size
Details: HEK-293 CMV-luciferase reporter, luminescence, 24 h; series mostly up to 57.5 µM; activity change, negative = inhibition: at the top concentration
Text: PI: Daniel Scoles Ph.D. University of Utah School of Medicine, Salt Lake City, Utah MLPCN Grant: NS073009 Spinocerebellar ataxia type 2 (SCA2) is a multisystem neurodegenerative disease caused by a dominantly acting mutation leading to expansion of a polyQ domain in the ataxin-2 protein (ATXN2). SCA2 patients develop progressive ataxia and later lose function in other neuronal systems. Prominent parkinsonian signs develop in some patients. Like many neurodegenerative disorders, no symptomatic or disease-modifying treatments are known. The primary objective of the proposed research is to identify compounds inhibiting ATXN2 expression and to test them for efficacy in SCA2 mouse models. We have developed a cell-based assay paired with an in vivo mouse model using identical luciferase expression constructs. This approach takes advantage of an ATXN2-luciferase transgene, with the luciferase gene flanked by the upstream and downstream portions of the ATXN2 gene. Here we describe a 5-7 dose quantitative high thoroughput screen (qHTS) for compounds lowering ATXN2 expression. We screened the NIH Molecular Libraries Small Molecule Repository (MLSMR) and NCGC's mechanistically annotated (MIPE) and drug repurposing (NPC) collections of compounds for lowering expression of an ATXN2-luciferase reporter in HEK-293 cells. The assay is a multiplexed cell viability assay to ensure target reduction in the absence of cytotoxicity. Secondary qHTS assays included a CMV-luciferase reporter expressed in HEK-293 cells as well as a biochemical assay using recombinant luciferase to detect inhibitors of the reporter enzyme. Compounds that inhibit ATXN2 expression but is not cytotoxic were selected for confirmatory and secondary screens.
PROTOCOL TABLE (as described by Inglese J, Shamu CE and Guy RK. 2007) SEQUENCE No. (e.g., 1, 2, 3, etc.); PARAMETER (e.g., Cells, Incubation, Reagent, etc.); VALUE; DESCRIPTION. 1; Cells; 4 uL; white, solid bottom, 1536-well Greiner assay plate. 2; Incubation; 2 hr; 37 degree C in 5% humidified CO2. 3; Compounds; 23 nL; Kalypsis pintool (Wako USA) equipped with a 1536-well pin head. 4; Incubation; 24 hr; 37 degree C in 5% humidfified CO2. 5; Reagent; 1 uL; Gly-Phe-7-Amino-4-trifluoromethylcoumarin. 6; Incubation; 30 min; 37 degree C in 5% humidfified CO2. 7; Detection; Fluorescence; Viewlux plate reader (PerkinElmer). 8; Reagent; 3 uL; SteadyGlo luciferase solution (Promega). 9; Incubation; 5 min; room temperature. 10; Detection; Luminescence; ViewLux plate reader (PerkinElmer). NOTES (numbers refer to Sequence numbers above) 1. HEK-293 cells expressing CMV-luciferase reporter (designated as SC cells) were suspended in phenol-red free DMEM and dispensed in assay plates using a Multidrop Combi dispenser (Thermo Fisher Scientific). 2. Assay plates were incubated. Evaporation was prevented by covering assay plates with metal lids containing holes to allow gas diffusion. 3. Compounds were added in a dose response manner with the final concentrations of 57, 11.4, 2.28, 0.46, 0.091, 0.018, 0.0037 uM. Vehicle-only plates, with DMSO being pin-transferred to columns 5-48, were inserted uniformly at the beginning and the end of each library to monitor and record any shifts in assay performance. 5. 125 uM Gly-Phe-7-Amino-4-trifluoromethylcoumarin (MP Biomedicals) working concentration was used at a final concentration of 25 uM. 7. To assess cell viability; the assay plates were read using the ViewLux high-throughput CCD imager (PerkinElmer), wherein single end-point fluorescence measurement was acquired (excitation 405/10; emission 540/25 nm). 8. Detection reagent SteadyGlo Luciferase (Promega) was added to the assay plate. 10. Luminescence is then measured on the ViewLux imager equipped with a clear emission filter using a 2 sec exposure. […]
On the % scale 0 is the no-effect control and ±100 the full control effect; potency means the concentration at half of the fitted maximal effect.

SMILES	Potency	activity change, negative = inhibition
O=C(c1ccc(Cn2c(=S)[nH]c3ccccc3c2=O)cc1)N1CCN(c2ccccn2)CC1	3.16 µM (active)	–
O=[N+]([O-])c1ccc(O)c(/C=N/Nc2ncnc3c2cnn3-c2ccccc2)c1	1.58 µM (active)	–
CCOC(=O)Oc1c(OC)cc(C(=O)O[C@@H]2C[C@@H]3CN4CCc5c([nH]c6cc(OC)ccc56)[C@H]4C[C@@H]3[C@H](C(=O)OC)[C@H]2OC)cc1OC	28.2 µM (active)	–
CCCCOc1ccc(C(=O)NNC(=O)c2cnccn2)cc1OC	10 µM (active)	–
O=[N+]([O-])c1ccc(O)c2ncccc12	7.08 µM (active)	–
Nc1c2ccccc2nc2ccccc12	4.47 µM (active)	–
CC(=O)N/N=C/c1cc(C(C)(C)C)cc(/C=N/NC(C)=O)c1O	3.16 µM (active)	–
CCOC(=O)N(C)c1c(CC)nc2c(OCc3ccccc3C)cccn12	20 µM (active)	–
O=[N+]([O-])c1cc(Cl)c(O)c2ncccc12	8.91 µM (active)	–
COCCCNCCCOc1ccc(Cl)cc1C(C)(C)C	22.4 µM (active)	–
Cc1ccc(S(=O)(=O)c2cc3cc(Br)ccc3oc2=O)cc1	–	-15.7%
CCCC(=O)NC(c1ccc(OC)cc1)c1ccc2cccnc2c1O (centres undefined)	3.16 µM (active)	–
O=C(C1CCC(CNS(=O)(=O)c2cccs2)CC1)N1CCN(c2ccc(F)cc2)CC1 (centres undefined)	4.47 µM (active)	–
OC1(c2ccc(Cl)cc2)CCN(Cc2c[nH]c3ccccc23)CC1	–	-23.5% [at 11.4 µM]
Cc1ccc(/C=N/NC(=O)C2=NNC(c3ccccc3)(c3ccccc3)C2)c(O)c1	3.16 µM (active)	–
Cc1ccc(CN2CC(C(=O)Nc3ncc(C)s3)CC2=O)cc1 (centres undefined)	–	242% [at 11.4 µM]
O=C(N/N=C/c1ccc(O)cc1O)c1ccc(NC(=O)C2CCCCC2)cc1	12.6 µM (active)	–
CC[n+]1ccccc1/C=C1\Sc2ccc(C)cc2N1C	6.31 µM (active)	–
O=C(Nc1ccccc1Cl)N1CCCN(c2nc(-c3ccccc3)ns2)CC1	14.1 µM (active)	–
Oc1cccc(C(Nc2nccs2)c2ccc3cccnc3c2O)c1 (centres undefined)	2.82 µM (active)	–
Cc1ccc2[nH]c(O)c(N=NC(=O)C3CC3c3ccccc3)c2c1Br (centres undefined)	–	-21.9% [at 11.4 µM]
CC(=O)NC(c1ccc(C(C)C)cc1)c1ccc2cccnc2c1O (centres undefined)	1.26 µM (active)	–

SMILES	Potency	activity change, negative = inhibition
CC1CCCN(c2ncnc3c2cnn3-c2ccc(Cl)cc2)C1 (centres undefined)	22.4 µM (active)	–
Cc1cc2oc3ccc(NCCC4CCCN4C)cc3c(=O)c2cc1C (centres undefined)	–	6.26%
CCCCOc1ccccc1NC(=O)Cn1c(-c2nonc2N)nc2ccccc21	–	-2.18%
CCn1c(C)cc(C(=O)COC(=O)c2ccccc2[N+](=O)[O-])c1C	22.4 µM (active)	–
COc1cc2c(O)c3c(c(-c4ccc5c(c4)OCO5)c2cc1OC)C(=O)OC3	–	16.4% [at 11.4 µM]
COc1ccc(N=Cc2cc3c(cc2O)OC(N)=C(C#N)C3c2ccccc2)cc1 (centres undefined)	–	-22.6% [at 11.4 µM]
O=C(COc1ccccc1)NCC(=O)N/N=C/c1ccc(O)cc1O	14.1 µM (active)	–
Clc1ccc2c(NCc3ccccc3)ccnc2c1	8.91 µM (active)	–
CCN1CCN(C2=C(NS(=O)(=O)c3ccc(C)cc3)C(=O)c3ccccc3C2=O)CC1	3.55 µM (active)	–
C=CCc1cccc(/C=N/NC(=O)C(C)Nc2ccc(C)cc2)c1O (centres undefined)	10 µM (active)	–
O=C(Nc1c(Cl)cccc1Cl)Oc1cccc2cccnc12	10 µM (active)	–
Cc1ccc(C(=O)N/C(=C/c2ccc(-c3ccc([N+](=O)[O-])cc3)o2)C(=O)NCCCN(C)C)cc1	–	-11.5%
CCOC(=O)c1cnc(-n2nc(C)cc2C)nc1NC1CCCC1	1.78 µM (active)	–
Cc1cc(=O)oc2c1c(C)nn2-c1cccc(Cl)c1	–	-12.8% [at 11.4 µM]
CC(=O)N1c2ccc(S(=O)(=O)N3CCC(C(=O)Nc4cccc(C(F)(F)F)c4)CC3)cc2CC1C (centres undefined)	8.91 µM (active)	–
O=C(NCc1ccccc1C(F)(F)F)c1cccc2c1C(=O)c1ccc(N3CCC(N4CCCCC4)CC3)cc1S2(=O)=O	–	34.1% [at 11.4 µM]
Cc1cc(OCC(=O)NC(C)c2ccccc2)ccc1[N+](=O)[O-] (centres undefined)	–	-19.4% [at 11.4 µM]
CC(C)NC1CCC(Nc2ccnc3cc(Cl)ccc23)CC1 (centres undefined)	17.8 µM (active)	–
Cc1cc(C)c(S(=O)(=O)/N=C2\C=C(Nc3ccc(C(=O)O)cc3)C(=O)c3ccccc32)c(C)c1	1.58 µM (active)	–
COc1ccc(C(=O)N/N=C/c2cc(Br)ccc2O)cc1OC	2.51 µM (active)	–
NS(=O)(=O)c1ccc(CCNc2ccn3nc(-c4cccc(C(F)(F)F)c4)cc3n2)cc1	31.6 µM (active)	–
Cc1nc(SCC(=O)Nc2ccc(S(=O)(=O)N3CCOCC3)cc2)c2c(C)c(C)sc2n1	2.82 µM (active)	–
